Source: PubChem
RORg inh: qHTS for inhibitors of ROR gamma transcriptional activity | Nuclear receptor ROR-gamma (Mus musculus), P51450 | Potency, µM (highest dose often 53.6 µM), for inactives: at the top dose activity change, negative = inhibition, most hits filed as inhibitors | Drosophila S2 Gal4-RORgamma UAS-luciferase reporter, 20 h | 310,000 compounds, 5.4% hits; also: nearly all actives have a fitted effect of over 60% in size
Target sequence (P51450 whole entry, looked up, the tested form may be a part): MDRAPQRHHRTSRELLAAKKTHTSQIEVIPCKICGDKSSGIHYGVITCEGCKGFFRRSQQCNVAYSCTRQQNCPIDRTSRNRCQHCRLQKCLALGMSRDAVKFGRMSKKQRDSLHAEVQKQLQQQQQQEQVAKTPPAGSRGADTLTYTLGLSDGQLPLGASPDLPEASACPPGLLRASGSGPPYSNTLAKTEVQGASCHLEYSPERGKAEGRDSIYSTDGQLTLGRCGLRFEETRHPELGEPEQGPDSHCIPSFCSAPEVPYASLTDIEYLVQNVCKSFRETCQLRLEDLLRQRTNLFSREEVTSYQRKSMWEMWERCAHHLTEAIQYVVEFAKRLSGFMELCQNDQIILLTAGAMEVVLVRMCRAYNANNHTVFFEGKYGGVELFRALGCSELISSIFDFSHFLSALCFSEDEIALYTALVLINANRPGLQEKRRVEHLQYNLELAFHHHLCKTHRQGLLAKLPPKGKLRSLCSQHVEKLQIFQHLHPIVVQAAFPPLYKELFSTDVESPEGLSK
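Compounds are pin-transferred onto Drosophila Schneider cells expressing a copper-inducible Gal4–ROR gamma transactivation domain fusion. After 1 hr, copper sulfate is added to 700 uM final; luciferase is read 20 hr later.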
DT40 TDP1 CPT: qHTS for Inhibitors of human tyrosyl-DNA phosphodiesterase 1 (TDP1): qHTS in cells in presence of CPT; chicken DT40 Tdp1-/-;hTDP1 cells + 20 nM CPT, ATP luminescence, 48 h; Potency, µM (titrated, usually from 46.2 µM), for the others: at the highest dose activity change, negative = growth inhibition, usual class: inhibitors; 420,000 compounds, 12% hits; also: nearly all actives have a fitted effect of over 55% in size
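Chicken DT40 Tdp1-/- cells stably complemented with human TDP1 were seeded at 400 cells/well in medium containing 20 nM camptothecin, exposed to pin-transferred compounds, and grown at 37 °C for at least 48 hr. Viability was read as ATP luminescence.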
Gal4-VP16 FLuc: VP16 counterscreen qHTS for inhibitors of ROR gamma transcriptional activity; Drosophila S2 Gal4-VP16 UAS-luciferase, luminescence, 20 h; Potency, µM (doses to about 53.6 µM), inactives show at the highest dose activity, negative = inhibition, usual class: inhibitors; 310,000 compounds, 3.5% hits;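 also: Gal4-VP16 expression switched on by copper sulfate through the metallothionein promoter; nearly all actives have a fitted effect of over 50% in size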
TDP1 inh: qHTS Assay for Inhibitors of Tyrosyl-DNA Phosphodiesterase (TDP1). AID 485290, 2010. Potency, µM (highest dose often 130 µM), without a hit: at the top dose activity change, negative = inhibition, actives largely listed as inhibitors. 350,000 compounds, 0.28% hits. Tyrosyl-DNA phosphodiesterase 1 (Homo sapiens), Q9NUW8. recombinant TDP1, AlphaScreen DNA substrate cleavage; also: nearly all actives have a fitted effect of over 40% in size
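Steps: enzyme plus compound, 15 min RT; add biotin/phosphotyrosine-FITC oligonucleotide (15 nM final), react 5 min; add donor/acceptor beads (10 ug/ml final), 10 min; read AlphaScreen. Tdp1 at 1 nM final.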
TDP1 cell noCPT: qHTS for Inhibitors of human tyrosyl-DNA phosphodiesterase 1 (TDP1): qHTS in cells in absence of CPT; DT40 Tdp1-/- hTDP1 cells, no CPT, ATP luminescence, 48 h; Potency, µM (doses to about 46.2 µM), inactives show top-dose activity change, negative = growth inhibition, hits mostly inhibitors; 420,000 compounds, 15% hits; AID 686978, 2013; also: nearly all actives have a fitted effect of over 55% in size
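Growth kinetics read by CellTiter-Glo luminescence after ≥48 hr at 37 °C. Cells: DT40 Tdp1-/- stably carrying human TDP1, 400 per well, compound exposure in the absence of CPT (DMSO vehicle).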
* marks the source's active call; other numbers are inactive results; ? = inconclusive; . = not tested or not shown; [ ] = dose if it differs, or a comment. Sampled rows, rich in hits. Any-hit rate of the full collection: about 19%. Calls follow the shape of the dose curve; as a rule, active = well fitted curve in the direction sought with a large enough effect; inconclusive = small, poorly fitted or top-dose-only effect, or another doubt; inactive = no such curve, though single readings can be large; an effect the other way counts as inactive or inconclusive. % is scaled to controls: 0 for no effect and ±100 for the full control effect; potency is read from the fitted curve at half-maximal effect.

SMILES	RORg inh	DT40 TDP1 CPT	Gal4-VP16 FLuc	TDP1 inh	TDP1 cell noCPT
CC1(C(=O)NCc2ccccc2)CN(S(C)(=O)=O)CC(=O)N1CCc1ccccc1 (stereo not drawn)	.	?	.	.	15%
CC(C)CC(=O)Nc1ccc(-c2nc3ccccc3c(=O)o2)cc1	-41%	-24%	-26%	2%	-23%
COc1cc2c(cc1OC)C(c1ccc(Cl)cc1)N(c1cccc(C#N)c1)C(=O)C2 (stereo not drawn)	.	23µM*	.	4%	?
O=[N+]([O-])c1cccc(/C=C/c2nc(C=Nc3ccc4ccccc4c3)c(O)o2)c1	1%	-30%	-5%	4%	-13%
COc1ccc(-c2csc(NC(=O)CSCC(=O)Nc3cc(C)on3)n2)c(OC)c1	.	29µM*	.	-5%[0.505 µM]	?
CCn1c(C)nc2cc(S(N)(=O)=O)ccc21	4%	?	-9%	3%	23µM*
CC(C)=CCC/C(C)=C/C=C/C(C)=C/C=C/C(C)=C/C=C/C=C(C)/C=C/C=C(C)/C=C/C=C(\C)CCC=C(C)C	-1%[10 µM]	?	18%	2%	?
O=C(CN1CCN(c2ccccc2F)CC1)Nc1ccccc1F	14%	?	-3%	0%	-5%
CCOC(=O)c1sc(NC(=O)CSc2nnc(Cc3ccccc3)o2)c(C(=O)OCC)c1C	?	?	-16%	5%	?
CC1CCCCN1C(=S)NC(=O)c1cccs1 (stereo not drawn)	0.71µM*	?	2.8µM*	.	16µM*
Cc1cc(C)nc(N/N=C2/CCCC/C2=C\c2ccccc2)n1	1.4µM*	2.1µM*	10µM*	8%	1.2µM*
Cc1ccccc1-n1c(Cn2c(=O)sc3ccccc32)nnc1SCC(=O)Nc1nccs1	19%	2%	-7%	-3%	-27%
CCN1CCN(Cc2ccc(NC(=O)c3ccc(C)c(NC(=O)c4csc(-c5ccncc5)n4)c3)cc2C(F)(F)F)CC1	-3%	16µM*	-5%	2%	23µM*
CCOc1ccc(CCNC(=O)c2ccc3nc(N4CCC(C)CC4)sc3c2)cc1OCC	.	6.5µM*	.	3%	5.2µM*
COc1ccc(NC(=O)C2(C)CCN2Cc2cccc(OC)c2OC)cc1OC (stereo not drawn)	.	?	.	.	16µM*
CCc1ccc(-c2nc3cc(NC(=O)c4cc5ccccc5cc4OC)ccc3o2)cc1	.	?	.	1%[12.3 µM]	13µM*
CCN(CC)S(=O)(=O)c1cccc(C(=O)N[C@H](C(=O)NCc2ccccc2F)C(C)C)c1	6%	?	3%	0%	?
CCOC(=O)c1cc2c(ccn2C)n1CC(=O)N(C)C	8%	2%	2%	3%	16%
COc1cc(N2C(=O)c3ccccc3C2=O)c2ncccc2c1	.	.	.	1%	.
O=C(COc1ccccc1Cl)N1CCN(c2ccccn2)CC1	.	-13%	.	.	-15%
O=c1[nH]c2ccc(S(=O)(=O)N3CCN(S(=O)(=O)c4ccc5c(c4)OCCO5)CC3)cc2[nH]c1=O	.	.	.	50µM*	.
Cc1ccnc(NS(=O)(=O)c2ccc(NC(=O)CCS(=O)(=O)c3ccccc3)cc2)n1	?	-1%	-2%	-6%	3%
Cc1ccc(-c2cc(C(=O)Nc3cccnc3)c3ccccc3n2)o1	-9%	16µM*	-14%	9%	?
COC(=O)C1=C(N)OC2=C(C(=O)CC(C)(C)C2)C1c1ccoc1 (stereo not drawn)	-2%	?	-5%	-6%	?
CCc1ccc(NC(=O)c2sc3nc4n(c(=O)c3c2C)CCC4)cc1	?	-22%	-9%	2%	-22%
